# Data published in PubChem BioAssay (NCI).
# The panel holds about 83,000 compounds, 20% with a hit somewhere; the sample as a whole holds those more often.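 Treatment: one concentration, 48 hours, 96-well format. Scoring: percent growth, with anything below 10 considered active.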 The source made the active and inactive calls.
# Test system: MDA-MB-468 breast
# Assay: NCI-60 one-dose screen, 48 h (100 = growth as untreated, 0 = no growth, -100 = all killed)
# Conditions: 10 µM unless noted
row,SMILES,growth
1,Nc1c(C(=O)Nc2ccccn2)sc2nc3c(cc12)C(O)CCC3 (stereo unspecified),15% (inactive)
2,CCN(CC)c1ccc(-c2cc(-c3cc(OC)c(OC)c(OC)c3)nc(N3CCC(O)CC3)c2C#N)cc1,-48.2% (active)
3,CCN(CC)CCC(CNc1c(C)cnc2cc(Cl)ccc12)c1ccc(Cl)cc1 (stereo unspecified),19.3% (inactive)
4,COc1cc(/C=C/C(=O)c2ccc(N3CCN(C)CC3)cc2)ccc1F,35% (inactive)
5,Cc1ccc(SC2c3ccc(C)cc3Oc3nc(N)c(C#N)c(N)c32)cc1 (stereo unspecified),-36.5% (active)
6,COc1c(B(O)O)cc(F)cc1-c1nc2ccc3[nH]ncc3c2c2c1CCCC2,-4.35% (active)
7,Cc1ccc(C)c(CN(C)C)c1O,97.7% (inactive)
8,CCc1ccc(Oc2c(-c3ccc(OCc4ccc(Cl)cc4)cc3O)nn(C)c2C(F)(F)F)cc1,-11.1% (active)
9,CCCSC1=NC2C(N(CC)C(=O)N2CC)N1/N=C/C=C/c1ccccc1[N+](=O)[O-] (stereo unspecified),29.9% (inactive)
10,N=C1N=C(N)CS1,103% (inactive)
11,C1Cc2onc(-c3noc4c3CCC4)c2C1,110% (inactive)
12,COc1cc2c(cc1OC)C(=O)/C(=C/c1cc(C)c(O)c(C)c1)S2,11.4% (inactive)
13,CCn1c(Cc2ccccc2Nc2c(Cl)cccc2Cl)nnc1SCC(=O)Nc1ccccc1C(F)(F)F,69.9% (inactive)
14,O=C(O)COc1c(Cl)cc([N+](=O)[O-])cc1Cl,99.4% (inactive)
15,COc1ccc(-c2cc(Nc3ccnc(N4CCOCC4)n3)on2)cc1,24.8% (inactive)
16,CC(=O)C1=C(C)NC(SCc2nnc(-c3ccc(C)cc3)o2)=NC1c1ccc(F)cc1 (stereo unspecified),93.4% (inactive)
